Data: PubChem BioAssay (EPA / NIEHS)
Where “and” joins values, the source holds several entries; their conditions need not be identical. Equal entries are not always repeated. Where a structure was tested more than once in an assay, its records may differ in their call. Calls of active or inactive are those of the source. How the source made its calls: active means hit-call score of the fitted dose curve at least 0.9, where 1 is the maximum; inactive means score below 0.9.

Columns and labels:
[1] = IUF_NPC2c_oligodendrocyte_migration_120hr: Leibniz Research Institute for Environmental Medicine (IUF) 120-hour Neural Progenitor Cell Migration Assay for Oligodendrocyte Migration (NPC2c) (AID 2284297);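 further: O4-positive oligodendrocyte migration distance divided by radial glia migration distance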
How it was run: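 Exposure runs 5 days from differentiation onset at 37C, seven concentrations plus solvent control, DMSO at most 0.1%, applied to primary hNPC spheres on laminin. After fixation, O4 immunostaining gives oligodendrocyte distance from the sphere core, relative to radial glia migration.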

[2] = IUF_NPC2a_radial_glia_migration_120hr: Leibniz Research Institute for Environmental Medicine (IUF) 120-hour Neural Progenitor Cell Migration Assay for Radial Glia Migration (NPC2a) (AID 2284298)
How it was run: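 Migration distance in um, sphere core edge to migration-area edge, derived by nuclei-density algorithm from Hoechst images after 120 h compound exposure. Primary hNPC spheres differentiated on poly-D-lysine/laminin in N2 medium, 37C; medium half-replaced day 3.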

[3] = IUF_NPC2a_radial_glia_migration_72hr: Leibniz Research Institute for Environmental Medicine (IUF) 72-hour Neural Progenitor Cell Migration Assay for Radial Glia Migration (NPC2a) (AID 2284299)
How it was run: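 Human fetal cortex (GW 16-19) neural progenitor spheres, 0.3 mm, plated on poly-D-lysine/laminin in N2 differentiation medium with compound from day 0. Radial glia migration distance (um, sphere core edge to migration edge) measured manually in four directions on 72 h brightfield images; well mean used.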

[4] = read-out: Interleukin-8 (IL8), CXCL8 (gene 3576); assay: BSK_IMphg_IL8: BioMAP Diversity Plus: IMphg Assay for Interleukin-8 (IL8) Biomarker Activity (AID 2284277); details: primary human endothelial cells with macrophages
How it was run: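 Co-culture of human venular endothelial cells and macrophages exposed to chemicals for 24 h; IL-8 quantified by ELISA and compared against the DMSO baseline, with SRB total-protein staining in parallel cultures for cytotoxicity.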

[5] = read-out: Intercellular Adhesion Molecule 1 (ICAM1), ICAM1 (gene 3383); assay: BSK_BE3C_ICAM1: BioMAP Diversity Plus: BE3C Assay for Intercellular Adhesion Molecule 1 (ICAM1) Biomarker Activity (AID 2284278); details: primary human bronchial epithelial cells;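 further: cell-surface ICAM-1 protein level quantified by ELISA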
How it was run: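 Primary human bronchial epithelial cells were exposed to compound for 24 h, after which cell-surface ICAM-1 was quantified by ELISA. Activity was fitted in the gain-of-signal direction against DMSO as negative control and baseline.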

[6] = read-out: Interferon-inducible T-cell alpha chemoattractant (ITAC), CXCL11 (gene 6373); assay: BSK_BE3C_ITAC: BioMAP Diversity Plus: BE3C Assay for Interferon-inducible T-cell alpha chemoattractant (ITAC) Biomarker Activity (AID 2284279); details: primary human bronchial epithelial cells
How it was run: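 ELISA read-out of I-TAC after 24 h chemical dosing of human lung primary bronchial epithelial cells; gain-of-signal fit vs DMSO baseline. Parallel SRB total-protein staining (0.1% SRB, 10% TCA fixation, 560 nm) assessed cytotoxicity.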

[7] = read-out: Interleukin-8 (IL8), CXCL8 (gene 3576); assay: BSK_BE3C_IL8: BioMAP Diversity Plus: BE3C Assay for Interleukin-8 (IL8) Biomarker Activity (AID 2284280); details: primary human bronchial epithelial cells
How it was run: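 IL-8 signal gain, normalised to DMSO vehicle, was scored after a 24 h chemical exposure of primary human bronchial epithelial cells, with detection by ELISA.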

[8] = read-out: Epidermal growth factor receptor (EGFR), EGFR (gene 1956); assay: BSK_BE3C_EGFR: BioMAP Diversity Plus: BE3C Assay for Epidermal growth factor receptor (EGFR) Biomarker Activity (AID 2284281); details: primary human bronchial epithelial cells
How it was run: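 Compound is added to human bronchial epithelial cells, cells incubate 24 h, then EGFR is detected by ELISA. Values reflect positive-direction fitting relative to DMSO.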

KRT18 (gene 3875) = assay: BSK_BE3C_Keratin818: BioMAP Diversity Plus: BE3C Assay for Keratin 818 Biomarker Activity (AID 2284282); details: primary human bronchial epithelial cells
How it was run: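 Human primary bronchial epithelial cells in the BE3C system were exposed to test chemical for 24 h, then Keratin 8/18 was quantified by ELISA. Activity was fitted in the positive direction against DMSO as negative control and baseline.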

[9] = read-out: Plasminogen activator inhibitor-1 (PAI1), SERPINE1 (gene 5054); assay: BSK_CASM3C_PAI1: BioMAP Diversity Plus: CASM3C Assay for Plasminogen activator inhibitor-1 (PAI1) Biomarker Activity (AID 2284284); details: primary human coronary artery smooth muscle cells;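 further: PAI-1 protein level measured by ELISA 24 h after dosing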
[10] = read-out: Monocyte Chemoattractant Protein-1 (MCP1), CCL2 (gene 6347); assay: BSK_hDFCGF_MCP1: BioMAP Diversity Plus: hDFCGF Assay for Monocyte Chemoattractant Protein-1 (MCP1) Biomarker Activity (AID 2284285); details: primary human foreskin fibroblasts
How it was run: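 Human foreskin fibroblasts (hDFCGF system) were exposed to compound and secreted MCP-1 was measured by ELISA after 24 hours. Activity was fitted relative to DMSO. Cytotoxicity was checked by SRB total-protein staining in parallel cultures.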

[11] = read-out: Vascular cell adhesion molecule 1 (VCAM1), VCAM1 (gene 7412); assay: BSK_IMphg_VCAM1: BioMAP Diversity Plus: IMphg Assay for Vascular cell adhesion molecule 1 (VCAM1) Biomarker Activity (AID 2284286); details: primary human endothelial cells with macrophages
How it was run: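 Human venular endothelial cells co-cultured with macrophages; VCAM-1 quantified by ELISA 24 h after dosing, fitted in the positive direction against DMSO. Cytotoxicity was checked in parallel cultures by SRB total-protein staining (0.1% SRB after 10% TCA fixation, 560 nm).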

[12] = read-out: Intercellular Adhesion Molecule 1 (ICAM1), ICAM1 (gene 3383); assay: BSK_hDFCGF_ICAM1: BioMAP Diversity Plus: hDFCGF Assay for Intercellular Adhesion Molecule 1 (ICAM1) Biomarker Activity (AID 2284287); details: primary human foreskin fibroblasts
How it was run: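 Primary human foreskin fibroblasts (hDFCGF system) dosed with chemical; ICAM-1 quantified by ELISA at 24 h relative to DMSO. Parallel SRB total-protein staining to assess overt cytotoxicity.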

CD40, CD40 (gene 958) = assay: BSK_IMphg_CD40: BioMAP Diversity Plus: IMphg Assay for CD40 Biomarker Activity (AID 2284288); details: primary human endothelial cells with macrophages
How it was run: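 Venular endothelial cells co-cultured with macrophages (human primary), CD40 measured by ELISA 24 h after dosing. Positive-direction fit vs DMSO baseline; cytotoxicity tracked by SRB total-protein staining in parallel cultures.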

[13] = read-out: TIMP metallopeptidase inhibitor 2 (TIMP2), TIMP2 (gene 7077); assay: BSK_hDFCGF_TIMP2: BioMAP Diversity Plus: hDFCGF Assay for TIMP metallopeptidase inhibitor 2 (TIMP2) Biomarker Activity (AID 2284289); details: primary human foreskin fibroblasts
How it was run: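 Primary human foreskin fibroblasts in the hDFCGF system, dosed for 24 h; TIMP-2 level measured by ELISA, fitted in the positive direction against DMSO; cytotoxicity checked in parallel by sulforhodamine B total protein staining.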

[14] = read-out: Interleukin-1 alpha (IL1a), IL1A (gene 3552); assay: BSK_IMphg_IL1a: BioMAP Diversity Plus: IMphg Assay for Interleukin-1 alpha (IL1a) Biomarker Activity (AID 2284290); details: primary human endothelial cells with macrophages
How it was run: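 Human venular endothelial cells co-cultured with macrophages, IMphg system. IL-1α is measured by ELISA 24 h after dosing and fitted in the positive direction against DMSO. Cytotoxicity is assessed by SRB staining of parallel cultures.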

[15] = read-out: E-selectin (Homo sapiens) (UniProt P16581); assay: BSK_IMphg_ESelectin: BioMAP Diversity Plus: IMphg Assay for Eselectin Biomarker Activity (AID 2284291); details: primary human endothelial cells with macrophages
How it was run: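 Human venular endothelial cell–macrophage co-culture, E-selectin measured by ELISA 24 h after chemical dosing. Signal fitted in the positive direction against DMSO as negative control and baseline.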

[16] = read-out: Interleukin-10 (IL10), IL10 (gene 3586); assay: BSK_IMphg_IL10: BioMAP Diversity Plus: IMphg Assay for Interleukin-10 (IL10) Biomarker Activity (AID 2284294); details: primary human endothelial cells with macrophages
How it was run: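 Human venular endothelial cells cocultured with macrophages, dosed 24 h; IL-10 measured by ELISA, activity relative to DMSO. Cytotoxicity assessed in parallel cultures by sulforhodamine B total-protein staining.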

[17] = BSK_IMphg_SRB.Mphg: Macrophage Viability Assessment in the BioMAP Diversity Plus: IMphg Assay (AID 2284295); details: primary human endothelial cells with macrophages
How it was run: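 Venular endothelial cells co-cultured with macrophages, read 24 h after dosing. Total protein measured by 0.1% SRB staining after 10% TCA fixation, absorbance at 560 nm. Fitted in positive direction against DMSO baseline.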

[18] = read-out: Thrombomodulin, THBD (gene 7056); assay: BSK_LPS_Thrombomodulin: BioMAP Diversity Plus: LPS Assay for Thrombomodulin Biomarker Activity (AID 2284296); details: primary human HUVEC with PBMC
How it was run: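 Human umbilical vein endothelial cells co-cultured with PBMC and stimulated with LPS; cell-surface thrombomodulin measured by ELISA 24 hours after compound. Gain or loss versus DMSO; cytotoxicity checked by SRB staining in parallel cultures.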

Measured: AC50

Chain of E-selectin (Homo sapiens) (P16581 whole entry, looked up): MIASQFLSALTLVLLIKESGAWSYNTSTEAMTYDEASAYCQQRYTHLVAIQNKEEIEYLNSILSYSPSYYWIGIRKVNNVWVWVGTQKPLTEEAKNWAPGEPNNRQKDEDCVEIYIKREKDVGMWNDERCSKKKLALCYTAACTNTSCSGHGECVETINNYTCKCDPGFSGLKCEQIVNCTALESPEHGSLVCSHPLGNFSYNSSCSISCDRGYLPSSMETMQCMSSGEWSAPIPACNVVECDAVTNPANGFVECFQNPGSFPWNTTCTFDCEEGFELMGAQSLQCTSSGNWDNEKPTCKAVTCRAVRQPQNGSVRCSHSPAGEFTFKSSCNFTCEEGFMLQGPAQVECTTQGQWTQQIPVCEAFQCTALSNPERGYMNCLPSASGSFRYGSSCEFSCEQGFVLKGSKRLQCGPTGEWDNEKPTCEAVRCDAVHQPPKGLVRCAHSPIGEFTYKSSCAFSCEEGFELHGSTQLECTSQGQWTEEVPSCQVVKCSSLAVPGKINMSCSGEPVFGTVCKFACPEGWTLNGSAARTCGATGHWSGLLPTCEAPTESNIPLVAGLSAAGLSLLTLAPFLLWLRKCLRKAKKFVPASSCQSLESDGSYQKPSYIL

Nc1ccn([C@@H]2O[C@H](CO)[C@@H](O)[C@@H]2O)c(=O)n1
inactive: [1] | [2] | [3]

FC(F)(F)C(F)(F)C(F)(F)C(F)(F)C(F)(F)C(F)(F)I
inactive: [4] | [5] | [6] | [7] | [8] | KRT18 (gene 3875) | [9] | [10] | [11] | [12] | CD40, CD40 (gene 958) | [13] | [14] | [15] | [16] | [17] | [18]
active: [10] 28.2 µM

FC(F)C(F)(F)COCC1CO1 (configuration not stated)
not listed: [1] | [2] | [3]
inactive: all other assays above

FC(F)(F)COC(OCC(F)(F)F)OCC(F)(F)F
not listed: [1] | [2] | [3]
inactive: all other assays above

OCCC(F)(F)C(F)(F)C(F)(F)C(F)(F)F
not listed: [1] | [2] | [3]
inactive: all other assays above

O=S(=O)(O)CCC(F)(F)C(F)(F)C(F)(F)C(F)(F)C(F)(F)C(F)(F)F
active: [18] 0.227 µM
inactive: [4] | [5] | [6] | [7] | [8] | KRT18 (gene 3875) | [9] | [10] | [11] | [12] | CD40, CD40 (gene 958) | [13] | [14] | [15] | [16] | [17] | [18]

FC(F)=C(F)C(F)(F)C(F)(F)C(F)(F)C(F)(F)C(F)(F)C(F)(F)F
not listed: [1] | [2] | [3]
inactive: all other assays above

CCCC(CCC)C(=O)O
inactive: [1]
active: [3] 1330 µM

C[Si](C)(C)C(F)(F)C(F)(F)C(F)(F)F
not listed: [1] | [2] | [3]
inactive: all other assays above

O=C(Cl)C(F)(F)C(F)(F)C(F)(F)C(=O)Cl
not listed: [1] | [2] | [3]
inactive: all other assays above

NCC(F)(F)C(F)(F)C(F)(F)C(F)(F)F
not listed: [1] | [2] | [3]
inactive: all other assays above

Cn1cc[nH]c1=S
inactive: [1] | [2] | [3]

OC(O)(C(F)C(O)(O)C(F)(F)F)C(F)(F)F
active: [4] 50.1 µM | [7] 22 µM | [13] 7.41 µM and 22.4 µM | [16] 25 µM and 22.2 µM
inactive: [4] | [5] | [6] | [7] | [8] | KRT18 (gene 3875) | [9] | [10] | [11] | [12] | CD40, CD40 (gene 958) | [14] | [15] | [17] | [18]
